Assay outcomes as filed in PubChem.
C diff HTS: blocks growth of Clostridium difficile. Clostridium difficile clinical isolate growth, OD600, 24 h; active compounds read low. AID 1259249. 86,000 tested, 0.25% active. growth activity, negative = inhibition, % at 16 µg/mL (by protocol);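 active = mean growth activity at or below -80% and every replicate also at or below -80%; inconclusive = mean at or below -80% but some replicate above -80%; inactive = mean growth activity above -80%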
Pf Dd2 inh: inhibitors of Plasmodium falciparum Dd2 growth; P. falciparum Dd2 growth, SYBR Green, 72 h; active compounds read low; activity change, % at 10 µM; 94,000 tested, 2.3% active; in the data active = activity change below about -80%; inconclusive = no clear call, values can overlap the other calls
T cruzi growth-1: blocks T. cruzi growth in NIH3T3 culture. 77,000 tested, 5.9% active. T. cruzi beta-gal in NIH3T3, GalScreen luminescence, 90 h. inhibition, % at 8.34 µM;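 active = mean inhibition above about 93%, with at least 55% of replicates each passing it, limit read from the data, passing the limit was not always enough; inconclusive = only one of those two conditions holds; inactive = neither condition holds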
T cruzi growth-2: blocks T. cruzi growth in NIH3T3 host cells. shares compounds with T cruzi growth-1. T. cruzi beta-gal in NIH3T3, GalScreen luminescence, 90 h. inhibition, % at 8.35 µM. 5,600 tested, 72% active;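 active = mean replicate inhibition above about 95% and at least 55% of replicates individually reaching it, limit read from the data; inconclusive = only one of the two criteria is met; inactive = neither criterion is met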
T cruzi growth-3: Trypanosoma cruzi proliferation inhibition | shares compounds with T cruzi growth-1 | 5,600 tested, 21% active | inhibition, % at 2.09 µM | T. cruzi beta-gal in NIH3T3, GalScreen luminescence, 90 h;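 active = mean inhibition above about 95%, with at least 55% of replicates also reaching it, limit read from the data; inconclusive = meets just one of the two conditions; inactive = meets neither condition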
3T3 cytotox: cytotoxicity in mouse NIH/3T3 fibroblasts; shares compounds with T cruzi growth-1; NIH/3T3 viability, CellTiter-Glo ATP luminescence, 90 h; cytotoxicity (signal decrease), % at 8.35 µM; 5,600 tested, 14% active; AID 651742;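 active = mean signal decrease across replicates above about 35% based on untreated-well scatter, with enough replicates individually passing, limit read from the data; inconclusive = no rule stated though some were filed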
NIH3T3 tox 2: NIH/3T3 (mouse) viability loss. 5,600 tested, 56% active. NIH/3T3 viability, CellTiter-Glo ATP luminescence, 90 h. shares compounds with T cruzi growth-1. inhibition, % at 24.9 µM;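 active = mean loss of cell viability signal at or above a set limit, and enough replicates individually reaching it; inconclusive = meets only the mean limit or only the replicate share; inactive = meets neither condition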
Each line names hits and unclear results; the compound was inactive in the other large screens (follow-up assays come after a bar, where shown). An excerpt weighted towards active compounds, which were near 6.7% of everything screened.

Cc1ccc(-c2ccc3c(c2)O[C@H](CN(C)C(=O)C2CCCCC2)[C@H](C)CN([C@H](C)CO)S3(=O)=O)cc1	T cruzi growth-1 121 (no result: C diff HTS) | T cruzi growth-2 96 | T cruzi growth-3 inconclusive | 3T3 cytotox inactive | NIH3T3 tox 2 105
CNC(=O)C[C@H]1CC[C@H]2[C@@H](COc3ccc(NC(=O)Nc4ccccc4F)cc3C(=O)N2C)O1	none
C[C@@H]1CCCCO[C@@H](CN(C)C(=O)Nc2ccc(C(F)(F)F)cc2)[C@H](C)CN([C@H](C)CO)C(=O)c2cc(NC(=O)Cc3ccccc3)ccc2O1	T cruzi growth-1 inconclusive | T cruzi growth-2 105.7 | T cruzi growth-3 104.1 | 3T3 cytotox inactive | NIH3T3 tox 2 inactive
CO[C@@H]1CN(C)C(=O)c2cc(NC(=O)C3CC3)ccc2OC[C@H](C)N(CC2CCCC2)C[C@H]1C	none
C[C@H](CO)N1C[C@H](C)[C@@H](CN(C)Cc2ccc(C(=O)Nc3ccccc3N)cc2)Oc2ccc(NC(=O)Nc3ccc(F)cc3)cc2CC1=O	none
O=C(Cc1ccccn1)NCC[C@H]1CC[C@H](NC(=O)CN2CCOCC2)[C@H](CO)O1	none (no result: T cruzi growth-1)
O=C(C[C@H]1CC[C@@H]2[C@H](COC[C@@H](O)CN2C(=O)Nc2ccc(Cl)c(Cl)c2)O1)NCc1ccc(Cl)cc1	T cruzi growth-1 102 | T cruzi growth-2 100 | T cruzi growth-3 inactive | 3T3 cytotox 38 | NIH3T3 tox 2 56
N#C[C@H]1[C@H](c2ccc(C#Cc3cccc(F)c3)cc2)[C@@H](CO)N1C(=O)C1CCOCC1	none
CC(C)CC#Cc1ccc2c(c1)O[C@H](CN(C)Cc1ccccc1)[C@H](C)CN([C@H](C)CO)S2(=O)=O	T cruzi growth-1 104 | T cruzi growth-2 inactive | T cruzi growth-3 109 | 3T3 cytotox inactive | NIH3T3 tox 2 105
COc1ccc2c3c([nH]c2c1)[C@@H](CO)NCC31CN(S(=O)(=O)c2ccccc2)C1	none (no result: T cruzi growth-1)
Cc1cc(C(=O)Nc2cccc3c2O[C@H](CN(C)C)[C@@H](C)CN([C@@H](C)CO)C3=O)n(C)n1	T cruzi growth-1 101 | T cruzi growth-2 inactive | T cruzi growth-3 inactive | 3T3 cytotox inactive | NIH3T3 tox 2 inactive
O=C(C[C@H]1CC[C@@H]2[C@H](COC[C@H](O)CN2S(=O)(=O)c2cccc(F)c2)O1)Nc1ccc(-c2ccccc2)cc1	T cruzi growth-1 101 | T cruzi growth-2 98 | T cruzi growth-3 inactive | 3T3 cytotox 44 | NIH3T3 tox 2 104
C[C@H](CO)N1C[C@H](C)[C@@H](CN(C)C)Oc2cc(Br)ccc2S1(=O)=O	none
COc1ccc2c3c([nH]c2c1)[C@@H](CO)N(C(=O)C1CC1)CC31CCN(S(C)(=O)=O)CC1	none (no result: T cruzi growth-1)
COc1ccc(S(=O)(=O)Nc2cccc3c2O[C@H](CN(C)C(=O)Nc2ccc(C(F)(F)F)cc2)[C@H](C)CN([C@H](C)CO)C3=O)cc1	none
Cc1noc(C)c1S(=O)(=O)Nc1ccc2c(c1)C(=O)N([C@@H](C)CO)C[C@H](C)[C@H](CN(C)C(=O)C1CCCCC1)OCCCC[C@H](C)O2	none
COCCNC(=O)C[C@@H]1CC[C@H]2[C@@H](COc3ccc(NC(=O)Cc4ccccc4)cc3C(=O)N2C)O1	none
Cc1cccc(S(=O)(=O)N(C)C[C@@H]2OCc3cn(nn3)CCCC(=O)N([C@H](C)CO)C[C@@H]2C)c1	none (no result: C diff HTS)
CO[C@H]1CN(C)C(=O)c2cc(NS(=O)(=O)c3cccc(F)c3)ccc2OC[C@@H](C)NC[C@H]1C	none (no result: C diff HTS)
O=C(C1CCC1)N1CCCCN2[C@@H](CO)[C@@H](c3ccc(C#CC4(O)CCCC4)cc3)[C@@H]2C1	T cruzi growth-1 inconclusive | T cruzi growth-2 inactive | T cruzi growth-3 inactive | 3T3 cytotox inactive | NIH3T3 tox 2 inactive
CCC(=O)N(C)C[C@@H]1Oc2cc(C#CCN(C)C)ccc2S(=O)(=O)N([C@@H](C)CO)C[C@H]1C	T cruzi growth-1 101.7 | T cruzi growth-2 102.4 | T cruzi growth-3 inactive | 3T3 cytotox inactive | NIH3T3 tox 2 inactive
O=C(Nc1cccc(F)c1)N1CCCCN2[C@H](C1)[C@@H](c1ccc(C#CC3CC3)cc1)[C@@H]2CO	none
CC(=O)N1CC(=O)N2[C@H](CO)[C@H](c3ccc(-c4ccc(C#N)cc4)cc3)[C@H]2C1	none (no result: T cruzi growth-1)
CO[C@@H]1CN(C)C(=O)c2ccc(NC(C)=O)cc2OC[C@@H](C)N(C(=O)c2ccccc2F)C[C@@H]1C	none
